# Bioassay records as filed in PubChem.
# This is a sample that favours compounds with a hit; in the whole collection about 7.9% have one here.
# NOMO-1 viab: STK33 inhibitor candidate reducing NOMO-1 cell viability; NOMO-1 AML viability, CellTiter-Glo luminescence, 72 h; inhibition, % (concentration not given with the values); actives 7.5% (n = 37,000); in the data active = inhibition above about 80%
# Shh pathway inh: blocks Sonic Hedgehog signaling | actives 2.1% (n = 22,000) | inhibition, % (no concentration beside the values) | Shh-LIGHT2 Gli-luciferase reporter, 30 h;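 active = mean inhibition across valid replicates above about 65%, limit read from the data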;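 also: pathway switched on by Shh-conditioned medium diluted 1 in 25 in low serum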
# MITF inh: MITF inhibition; actives 0.28% (n = 37,000); TRPM1 promoter luciferase, luminescence, 24 h; inhibition, % (concentration not given with the values); in the data active = inhibition above about 85%;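 also: human melanocyte line stably carrying TRPM1 promoter luciferase reporter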
# * = called active by the depositor; . = no result shown.
SMILES,NOMO-1 viab,Shh pathway inh,MITF inh
O=C(O)COc1ccc(S(=O)(=O)NC2CCCCC2)cc1Cl,-27,.,-14
Cc1ccc(Cl)cc1NC(=O)CSc1nnc(-c2cccs2)n1C,-1,.,-10
O=C(NC(=S)NC12CC3CC(CC(C3)C1)C2)c1ccccc1,26,-103,-19
C[C@H]1CN([C@@H](C)CO)C(=O)Cc2cc(NC(=O)Cc3ccccc3)ccc2O[C@H]1CN(C)Cc1ccc(Oc2ccccc2)cc1,59,-22,39
C[C@H]1CN([C@@H](C)CO)C(=O)c2cc(NS(=O)(=O)c3ccc(Cl)cc3)ccc2O[C@@H]1CN(C)C(=O)Nc1ccc(C(F)(F)F)cc1,23,37,19
CC1CCC(C(C)C)C(NC(=S)Nc2cccc(F)c2)C1 (stereo not given),122*,102*,66
C=CC(C)(C)[C@@]12C[C@H]3C(=O)N[C@H]([C@@H](C)CC)C(=O)N3[C@@H]1Nc1ccccc12,38,-51,-21
C[C@H]1CN([C@@H](C)CO)C(=O)c2cc(NC(=O)Nc3ccc(C(F)(F)F)cc3)ccc2O[C@H]1CN(C)S(=O)(=O)c1ccccc1,97*,.,17
CC(NC(=O)COc1ccc(Cl)cc1Cl)C(=O)O (stereo not given),-2,.,-19
C[C@H]1CN([C@@H](C)CO)C(=O)c2cc(NS(=O)(=O)c3ccc(Cl)cc3)ccc2O[C@H]1CN(C)Cc1ccc(-c2ccccc2)cc1,62,-10,10
C[C@@H]1CN([C@H](C)CO)C(=O)c2cccc(NC(=O)Nc3ccc(F)cc3)c2O[C@H]1CN(C)Cc1ccc(Cl)c(Cl)c1,96*,-26,27
Cc1nc(-c2ccccc2)sc1C(=O)C1C(=O)C(=O)N(CCN(C)C)C1c1ccc(Cl)cc1 (stereo not given),11,.,-9
C[C@@H]1O[C@@H](O[C@H]2[C@H](O[C@H]3CC[C@@]4(C)C(CC[C@]5(C)C4CC=C4[C@@H]6CC(C)(C)CC[C@]6(C(=O)O[C@@H]6O[C@H](CO[C@@H]7O[C@H](CO)[C@@H](O)[C@H](O)[C@H]7O)[C@@H](O)[C@H](O)[C@H]6O)CC[C@]45C)[C@]3(C)CO)OC[C@H](O)[C@@H]2O)[C@H](O)[C@H](O)[C@H]1O (stereo not given in full),28,-2,0
CCC(C)c1ccc(NC(=O)CSc2nc3ncccc3[nH]2)cc1 (stereo not given),47,.,25
C[C@H](CO)N1C[C@H](C)[C@H](CN(C)Cc2ccncc2)Oc2c(NS(=O)(=O)c3cccs3)cccc2C1=O,3,-44,2
CC(C)NC(=O)Nc1ccc2c(c1)CC(=O)N([C@@H](C)CO)C[C@H](C)[C@H](CN(C)S(=O)(=O)c1cn(C)cn1)O2,17,.,1
O=C(NCCCN1CCOCC1)C1CC(c2cccc(Br)c2)=NO1 (stereo not given),28,.,6
Cc1ccc(C(=O)Nc2cc3ccccc3oc2=O)cc1,139*,19,72
C[C@H](CO)N1C[C@H](C)[C@@H](CN(C)Cc2ccc(Oc3ccccc3)cc2)Oc2ccc(NC(=O)Nc3ccc(F)cc3)cc2C1=O,29,19,11
COC(=O)COc1ccc(S(=O)(=O)NC2CCCCCC2)cc1,119*,.,-22
Cc1nnc(SCC(=O)N2N=CCC2c2ccccc2)s1 (stereo not given),11,.,-21
O=C(Cn1cc(C(=O)c2ccccc2F)c2ccccc21)Nc1ccccc1,89*,.,65
C[C@@H]1CN([C@H](C)CO)C(=O)c2cccc(NC(=O)C3CCOCC3)c2O[C@@H]1CN(C)S(=O)(=O)c1cccs1,10,0,3
CCn1c(SCC(=O)Nc2cccc(SC)c2)nnc1-c1ccc(Br)cc1,-28,.,21
Cc1sc(NC(=O)Cn2nc(C(F)(F)F)cc2C)c(C(N)=O)c1C,118*,2,-3
SMILES,NOMO-1 viab,Shh pathway inh,MITF inh
Cc1onc(-c2ccccc2)c1C(=O)N(CCC#N)CCC#N,19,.,-15
COC(=O)c1cccc(NC(=O)CN(c2ccc(Cl)c(C(F)(F)F)c2)S(C)(=O)=O)c1C,142*,.,-22
O=C(CN1C(=O)CNC1=O)Nc1cccc2ccccc12,-7,.,10
C[C@@H]1O[C@@H](O[C@H]2[C@H](O)[C@@H](O)[C@H](OC[C@H]3O[C@@H](OC(=O)[C@]45CCC(C)(C)CC4C4=CCC6[C@@]7(C)CC[C@H](O)C(C)(C)C7CC[C@@]6(C)[C@]4(C)CC5)[C@H](O)[C@@H](O)[C@@H]3O)O[C@@H]2CO)[C@H](O)[C@H](O)[C@H]1O (stereo not given in full),122*,76*,45
C[C@H]1CN([C@@H](C)CO)C(=O)c2cccc(NC(=O)C3CCOCC3)c2O[C@@H]1CN(C)S(=O)(=O)c1cccs1,-5,-7,-8
O=C(NCc1cccnc1)c1cc(-c2cccc(Cl)c2)nc2ccccc12,24,.,17
CC(C)NC(=O)Nc1cccc2c1O[C@@H](CN(C)S(=O)(=O)c1ccc(F)cc1)[C@H](C)CN([C@H](C)CO)C2=O,2,-9,-5
C=C(CO)[C@]1(O)C[C@@]2(C)C(=CC1=O)C=C[C@@H](O)[C@@H]2C,5,-9,-14
O=C(CSc1nc2cc(Cl)ccc2s1)Nc1ccc2c(c1)OCCO2,-11,.,-33
C[C@H](CO)N1C[C@H](C)[C@H](CN(C)Cc2ccccc2)Oc2ccc(NC(=O)Nc3ccc(F)cc3)cc2CC1=O,28,1,4
CCN(C(=O)c1cccc(C(=O)N(CC)c2ccccc2)c1)c1ccccc1,20,-6,25
Nc1ncnc(NCCN2CCOCC2)c1[N+](=O)[O-],-21,.,-52
CCOc1ccc(NC(=O)c2c(NC(=O)c3ccco3)sc3c2CCCCC3)cc1,110*,.,22
C[C@@H]1CN([C@H](C)CO)C(=O)Cc2cc(NC(=O)Nc3ccc(C(F)(F)F)cc3)ccc2O[C@@H]1CN(C)Cc1ccc(C(F)(F)F)cc1,120*,9,5
Cc1ccc(S(=O)(=O)N(C)C[C@H]2Oc3ccc(NC(=O)Nc4ccc(C(F)(F)F)cc4)cc3CC(=O)N([C@@H](C)CO)C[C@H]2C)cc1,111*,12,61
C[C@@H]1CN([C@@H](C)CO)C(=O)c2cccc(NC(=O)Nc3ccc4c(c3)OCO4)c2O[C@@H]1CN(C)Cc1ccc(C(=O)O)cc1,0,-10,-10
C[C@@H]1CN([C@H](C)CO)C(=O)c2cccc(NC(=O)Nc3ccc4c(c3)OCO4)c2O[C@H]1CN(C)Cc1ccc2c(c1)OCO2,101*,-21,-21
COc1ccc(CN(C)C[C@H]2Oc3ccc(NC(=O)Nc4ccc(F)cc4)cc3C(=O)N([C@H](C)CO)C[C@H]2C)cc1,5,.,5
C[C@H](CO)N1C[C@H](C)[C@H](CN(C)Cc2ccc(Oc3ccccc3)cc2)Oc2c(NC(=O)c3ccc(-c4nccs4)cc3)cccc2C1=O,112*,43,-4
COc1ccccc1NC(=O)Cn1cc(C(=O)C2CCCCC2)c2ccccc21,29,.,42
CCOC(=O)c1c(NC(=O)CSc2nc3ccccc3[nH]2)sc2c1CCCC2,39,.,13
Cc1ccc(S(=O)(=O)N(C)C[C@H]2Oc3c(NC(=O)C4CC4)cccc3C(=O)N([C@@H](C)CO)C[C@H]2C)cc1,20,-14,-9
O=C(Nc1ccccc1)OC1CCCC1,36,.,-9
CC[C@]12CCCN3CCc4c(n(c5ccccc45)C(=O)C1)[C@@H]32,112*,-1,-3
COc1cc(OC)c(NC(=O)CSc2nnc(-c3ccccc3)n2C)cc1Cl,25,.,-1
C[C@H]1CN([C@@H](C)CO)C(=O)c2cccc(NC(=O)Nc3ccc(C(F)(F)F)cc3)c2O[C@H]1CN(C)Cc1ccccc1,41,-23,-16
COC(=O)C1=C(C)NC(C)=C(C(=O)OCCSc2ccccc2)C1C (stereo not given),42,-33,-24
COc1ccc(S(=O)(=O)Nc2ccc3c(c2)C(=O)N([C@H](C)CO)C[C@H](C)[C@H](CN(C)S(=O)(=O)c2ccc(OC)cc2)OCCCC[C@@H](C)O3)cc1,38,.,22
CC(C)NC(=O)Nc1ccc2c(c1)CC(=O)N([C@@H](C)CO)C[C@@H](C)[C@@H](CN(C)Cc1ccc(Oc3ccccc3)cc1)O2,89*,26,25
